Compounds with a hit are over-represented: about 2.7% of the library has one in this group of screens.
PAFAH2 FP inh: PAFAH2 (human) inhibition; Q99487; 340,000 tested, 0.99% active; inhibition, % at 3.39 µM; recombinant PAFAH2, FP-rhodamine activity probe, fluorescence polarization;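 active = inhibition above the mean over all tested compounds plus 3 SD, cut at about 30% in these data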;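 note: inhibitors block probe labeling of enzyme so polarization drops; 0% = enzyme with DMSO and 100% = wells lacking PAFAH2 protein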
PAFAH1B2 inh: PAFAH1B2 (human) inhibition; P68402; recombinant PAFAH1B2, FP-rhodamine activity probe, fluorescence polarization; inhibition, % at 3.39 µM; 340,000 tested, 1.2% active;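 active = inhibition above the mean of all tested compounds plus 3 SD, cut at about 24% in these data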;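 note: 0% = enzyme with DMSO and 100% = wells lacking PAFAH1B2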
Target sequence (P68402 whole entry, looked up): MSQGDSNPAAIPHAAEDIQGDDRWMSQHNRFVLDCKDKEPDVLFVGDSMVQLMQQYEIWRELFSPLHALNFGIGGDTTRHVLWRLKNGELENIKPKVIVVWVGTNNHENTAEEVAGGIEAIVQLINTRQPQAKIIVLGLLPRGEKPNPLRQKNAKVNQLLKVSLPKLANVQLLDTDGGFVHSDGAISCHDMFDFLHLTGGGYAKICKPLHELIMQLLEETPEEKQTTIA
pPAFAH FP inh: inhibitors of human plasma PAF acetylhydrolase (pPAFAH); recombinant pPAFAH, FP-rhodamine probe fluorescence polarization; inhibition, % at 3.39 µM; 330,000 tested, 1.5% active; AID 463082;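 active = inhibition above the mean inhibition across the screen plus 3 SD, cut at about 25% in these data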;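 note: inhibitors block binding of the rhodamine activity-based probe so polarization drops; 0% = enzyme with DMSO and 100% = wells lacking pPAFAH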
PAFAH1B3 inh: PAFAH1B3 (human) inhibition. recombinant PAFAH1B3, FP-rhodamine probe, fluorescence polarization. inhibition, % at 3.39 µM. 340,000 tested, 0.28% active;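 active = inhibition above the screen-wide average of all tested compounds plus 3 SD, cut at about 25% in these data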;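 note: 0% = enzyme with DMSO only and 100% = wells lacking PAFAH1B3 protein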
Target sequence (Q15102 whole entry, looked up): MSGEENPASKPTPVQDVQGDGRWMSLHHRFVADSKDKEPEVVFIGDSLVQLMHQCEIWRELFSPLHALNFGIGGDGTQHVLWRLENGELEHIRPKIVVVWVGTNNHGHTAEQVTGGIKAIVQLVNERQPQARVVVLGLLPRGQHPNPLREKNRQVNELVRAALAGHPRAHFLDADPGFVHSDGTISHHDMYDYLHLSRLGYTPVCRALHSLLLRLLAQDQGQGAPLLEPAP
TCR-CD3 inh: blocks the human TCR-CD3 interaction. TAMRA-labeled TCR probe fluorescence, biochemical. inhibition, % at 9.4 µM. 360,000 tested, 0.37% active. AID 651800;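 note: recombinant mutant TCR 2C K166C tagged with TAMRA read by polarization; 0% = receptor in buffer alone and 100% = receptor with positive control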
BSA TAMRA ctr: interferes with TAMRA-BSA probe, flagging TCR-CD3 hits. TAMRA-labeled BSA probe fluorescence counterscreen. inhibition, % at 9.4 µM. shares compounds with TCR-CD3 inh. AID 652035. 1,200 tested, 10% active; in the data active = inhibition above about 23%;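 note: 0% = buffer low control and 100% = reference high control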
TCR-CD3 conf: confirmation of human TCR-CD3 interaction inhibitors; shares compounds with TCR-CD3 inh; 1,200 tested, 48% active; inhibition, % at 9.4 µM; TAMRA-labeled TCR probe fluorescence binding assay
Numbers without * were called inactive; · = no result shown; + = active, no number. Cut-off read from the data, not from the text of the source, unless noted: active = inhibition above about 19%; inactive = the rest.

SMILES	PAFAH2 FP inh	PAFAH1B2 inh	pPAFAH FP inh	PAFAH1B3 inh	TCR-CD3 inh	BSA TAMRA ctr	TCR-CD3 conf
COc1cccc(/C=N/NC(=S)NC2CC3CC2C2C=CCC32)c1O (stereo unspecified)	22	4	-2	6	0	·	·
Cc1cccc(/C=N/NC(=O)c2ccc3c(c2)OCCO3)c1O	13	5	12	16	19*	-12	15
COc1ccc(C2CC2/C(C)=N/OC(=O)C2CC2)cc1 (stereo unspecified)	5	-2	5	9	0	·	·
COc1ccc(NC(=O)CNc2cc(C)ccc2C)cc1S(=O)(=O)N1CCOCC1	-8	0	2	5	-8	·	·
Cn1c(=O)c(NCCc2ccccc2)c2c3c(cccc31)C(=O)c1ccccc1-2	168*	147*	142*	165*	+	+	+
O=C(CN1C(=O)NC2(CCOc3ccccc32)C1=O)c1ccc(F)cc1 (stereo unspecified)	8	-2	5	2	19*	0	2
COc1ccc(OC)c(NC(=O)c2cc3c(Cl)nc4ccccc4c3s2)c1	-5	3	7	1	10	·	·
O=C(N/N=C/c1ccoc1)c1cc(O)cc(O)c1	12	7	18	11	20*	-4	23*
CCCOc1ccc(C(=O)NNC(=S)NC(=O)c2ccco2)cc1	3	7	10	3	20*	-13	14
CC(=O)Oc1ccc(N(C(C)=O)S(=O)(=O)c2cccs2)cc1	0	8	3	5	0	·	·
Cc1ccc(C(=O)OCC(=O)NNC(=O)COc2ccc(Cl)cc2)c(O)c1	-5	9	9	7	27*	1	12
C/C(=N\NC(=O)c1ccccc1O)C1CC1	13	4	2	6	25*	41*	23*
COc1ccccc1C(=O)NNC(=S)NC(=O)c1ccco1	9	2	3	-2	21*	-9	14
CC(CCc1ccccc1)NC(=O)COC(=O)c1ccccc1Br (stereo unspecified)	27	10	2	9	8	·	·
N#CCCn1cc(/C=C/C(=O)O)c(-c2ccc(F)cc2)n1	1	1	-6	-2	2	·	·
O=C(NNC(=O)c1cc(F)c(F)cc1Cl)c1ccc(NS(=O)(=O)c2cccs2)cc1	5	4	1	11	5	·	·
O=C(NCCCN1CCCC1=O)c1ccc(OCc2ccccc2)cc1	4	12	-4	-2	2	·	·
COc1cc(OC)cc(C(=O)NNC(=S)NC(=O)c2cccnc2)c1	5	-1	3	1	23*	-3	20*
COc1ccc(C(=O)OCC(=O)Nc2sccc2C(N)=O)cc1OC	22	9	3	1	10	·	·
CC(Nc1ccc(F)cc1)=[N+](C)CCNS(=O)(=O)c1ccc(Cl)cc1	-1	4	7	-7	2	·	·
CCn1c(C)nc2cc(C(=O)NNC(=S)NC(=O)c3ccccc3)ccc21	3	-2	1	4	34*	-6	28*
O=C(NCC1CCCO1)c1ccc(F)c2ccccc12 (stereo unspecified)	2	6	-4	1	-6	·	·
COc1cccc(/C=C/C(=O)Nc2ccc3[nH]c(=O)[nH]c3c2)c1	4	2	12	0	-1	·	·
Cc1cccc(C(=O)c2ccccc2C(=O)O)c1O	11	4	1	-3	10	·	·
C[C@H](NC(=O)c1nc[nH]c1C(=O)N[C@@H](CCCCNC(=O)OC(C)(C)C)C(=O)OC(C)(C)C)C(=O)OCc1ccccc1	0	0	8	0	27*	1	3
SMILES	PAFAH2 FP inh	PAFAH1B2 inh	pPAFAH FP inh	PAFAH1B3 inh	TCR-CD3 inh	BSA TAMRA ctr	TCR-CD3 conf
Cc1cc(C(=O)OCC(=O)N2CC(C)OC(C)C2)c(C)n1-c1ccccc1 (stereo unspecified)	-4	-2	4	8	6	·	·
COc1cc(/C=N/NC(=O)c2cc(O)cc(O)c2)ccc1OC(=O)c1ccccc1	-19	14	·	19	20*	-10	26*
CC(C)C(=O)Nc1ccc(C(=O)NNC(=S)NC(=O)c2ccccc2[N+](=O)[O-])cc1	1	4	-4	-3	26*	-1	33*
CC1=NNC(=O)C1CC(=O)N/N=C/C(C)=C/c1ccccc1 (stereo unspecified)	-3	-2	0	-4	6	·	·
Cn1nnnc1SCC1=C(C(=O)O)N2C(=O)[C@@H](NC(=O)[C@H](O)c3ccccc3)[C@H]2SC1	7	5	5	9	·	·	·
Cc1cc2cc(CNC(=O)c3ccc(S(=O)(=O)N4CCCC4)cc3)ccc2n1C	13	10	4	2	70*	3	0
C/C(CCC12CC3CC(CC(C3)C1)C2)=N\NC(N)=S	4	24	-2	9	-3	·	·
C[C@](N)(Cc1ccc(O)c(O)c1)C(=O)O	-1	3	·	14	22*	-5	2
Cc1cccc(C(=O)NNC(=O)c2c(-c3ccccc3Cl)noc2C)c1O	6	5	6	13	29*	-1	16
O=C(COC(=O)c1ccc(C(F)(F)F)cc1)Nc1cccc(S(=O)(=O)NC2=NCCCCC2)c1	21	3	22	5	-2	·	·
C=CCNC(=S)NNC(=O)c1cccn(Cc2cccc(Cl)c2)c1=O	5	5	5	9	27*	-4	25*
CN(N=Cc1ccccc1O)c1ccc2ccccc2n1	·	·	·	·	20*	4	-1
CC(=O)c1nc(N2C(=O)CC(Cc3ccc(C)cc3)C2=O)sc1C (stereo unspecified)	1	6	-9	1	56*	-2	4
CC1(C)OC(C)(C)/C(=C/Nc2ccc(O)cc2)C1=O	17	2	21	17	33*	9	14
COc1ccc(S(=O)(=O)Nc2cccc3c2O[C@H](CN(C)Cc2ccc(Cl)c(Cl)c2)[C@@H](C)CN([C@H](C)CO)C3=O)cc1	-2	-2	6	0	4	·	·
CCC1(CC)C(=O)NC(=O)NC1=S	9	5	·	4	10	·	·
CCOC(=O)N1CCc2cc(OC)c(OC)c3c2c1cc1cc(OC)c(OC)cc13	19	8	·	12	27*	-3	2
O=C(OCc1ccccc1)N1CCCCC1c1c(Cl)cccc1Br (stereo unspecified)	·	·	·	·	1	·	·
COc1cc(/C=C/C(=O)O[C@H]2[C@H](O[C@@H]3O[C@@H](C)[C@H](O)[C@@H](O)[C@H]3O)[C@@H](O)[C@H](OCCc3ccc(O)c(OC)c3)O[C@@H]2CO)ccc1O	0	3	1	5	5	·	·
O=C1COc2ccc(S(=O)(=O)CCC(=O)NC3CCCCC3)cc2N1	19	-1	-3	-2	-5	·	·
Cc1ccc(S(=O)(=O)N2CCC(=O)N(C(CO)C(C)C)CC2)cc1 (stereo unspecified)	-4	5	2	4	103*	-3	-3
O=C(CNC1CCCCC1)Nc1ccc(Cl)cc1	12	3	4	6	1	·	·
CC(=O)N(C)C1(c2nnnn2CCOC(=O)Nc2ccc(Cl)cc2)CCCCC1	-1	4	-2	-5	30*	1	2
